Records with an inconclusive call do not appear. The source made the active and inactive calls. Unless noted, calls come from the whole dose curve; as a rule, active = well fitted curve in the direction sought with a large enough effect in the repeat runs; inconclusive = weak or mixed curves; inactive = no such curve, though single readings can be large; an effect the other way counts as inactive or inconclusive.
Assays:
[1] = qHTS assay to identify small molecule antagonists of the estrogen receptor alpha (ER-alpha) signaling pathway using the BG1 cell line in the presence of 0.1 nM 17-beta-estradiol - cell viability counter screen (AID 1259241); note: nearly all actives have a fitted effect of over 40% in size
Summary of the method: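 Live-cell protease activity (CellTiter-Fluor fluorescence, 30 min) was read in the same wells after VM7Luc4E2 cells had been exposed to compounds with 0.1 nM 17beta-estradiol for 22 hr at 37C.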

[2] = qHTS assay to identify small molecule antagonists of the androgen receptor (AR) signaling pathway using the MDA cell line in the presence of 0.5 nM R1881 - cell viability counter screen (AID 1259242); note: nearly all actives have a fitted effect of over 45% in size
Summary of the method: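 Human breast carcinoma MDA-kb2 cells, cultured without CO2, receive compounds alongside 0.5 nM (final) R1881 agonist. After 16 hr at 37C, viability is taken as live-cell protease signal.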

[3] = qHTS assay to identify small molecule HDAC inhibitors (AID 1259364);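 note: wild-type HCT-116 cells with endogenous class I/II HDAC activity; top concentration of the series differs between compounds; nearly all actives have a fitted effect of over 45% in size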
Summary of the method: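 After a 2 hr compound incubation (37C, 5% CO2), HCT-116 cells seeded at 1,500/well the day before received HDAC-Glo reagent; signal read as luminescence after 30 min at room temperature.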

[4] = qHTS assay to identify small molecule HDAC inhibitors - cell viability counter screen (AID 1259365); note: series mostly up to about 92 µM; nearly all actives have a fitted effect of over 50% in size
Summary of the method: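 HCT-116 (wild type), 1,500 cells/well, overnight 37C/5% CO2; compound in DMSO 2hr; CellTiter-Glo 30min RT; luminescence read.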

[5] = qHTS assay to identify small molecule agonists of the sonic hedgehog signaling (Shh) pathway - cell viability counter screen (AID 1259366); note: nearly all actives have a fitted effect of over 50% in size
Summary of the method: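 CellTiter-Fluor fluorescence read-out, 1 hr at 37C, added after 23hr compound exposure. Cells: 3T3 Gli1-Luc, an NIH/3T3 clone with stably integrated Gli1-Luc reporter, plated 4hr before compound.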

[6] = qHTS assay to identify small molecule antagonists of the sonic hedgehog signaling (Shh) pathway - cell viability counter screen (AID 1259367); note: nearly all actives have a fitted effect of over 55% in size
Summary of the method: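 Fluorescence read-out (CellTiter-Fluor, 1 hr at 37C) taken after 23 hr compound treatment of 3T3 Gli1-Luc cells stimulated with conditioned medium. Cells were seeded at 2,000 per well and pre-incubated 4 hr.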

[7] = qHTS assay to identify small molecule agonists of the sonic hedgehog signaling (Shh) pathway (AID 1259368; calls by dose curve;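 note: NIH/3T3-derived 3T3Gli1-Luc cells carrying a stable Gli1-driven firefly luciferase reporter; series mostly up to about 92 µM; nearly all actives have a fitted effect of over 15% in size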)
Summary of the method: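 Stable NIH/3T3 Gli1-Luc reporter clone; 24 hr cpd exposure after a 4 hr settling period; luminescence endpoint.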

[8] = molecular target: Estrogen receptor beta (Homo sapiens) (UniProt Q92731); experiment: qHTS assay to identify small molecule agonists of the estrogen receptor beta (ER-beta) signaling pathway (AID 1259377; active = well fitted activation curve with a large enough effect in the signal ratio in the repeat runs, not every such curve was filed as active; the % refers to the signal ratio)
Summary of the method: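 Beta-lactamase reporter readout: fluorescence of LiveBLAzer B/G FRET substrate after 2 h at room temperature, following 16 h compound treatment of ER-beta-UAS-bla HEK293T cells at 37C in 2% charcoal-stripped FBS medium.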

[9] = molecular target: Estrogen receptor beta (Homo sapiens) (UniProt Q92731); experiment: qHTS assay to identify small molecule antagonists of the estrogen receptor beta (ER-beta) signaling pathway (AID 1259378; active = well fitted inhibition curve with a large enough effect in the signal ratio in the repeat runs, not every such curve was filed as active; the % refers to the signal ratio; note: potency is the fitted concentration of half-maximal effect)
Summary of the method: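 ER-beta-UAS-bla HEK293T cells in 2% charcoal-stripped FBS medium treated with compound plus 1nM final 17-beta-estradiol for 16 hr at 37C. Beta-lactamase reporter read by FRET substrate fluorescence after 2 hours at room temperature.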

[10] = qHTS assay to identify small molecule agonists of the androgen receptor (AR) signaling pathway in the presence of an antagonist - cell viability counter screen (AID 1259379); note: nearly all actives have a fitted effect of over 25% in size; note: potency is the fitted concentration of half-maximal effect
Summary of the method: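 Counter screen for cell viability run in parallel with the AR agonist-mode luciferase assay. MDA-kb2 cells were co-treated with nilutamide (3.0uM final) and compounds, then incubated 16 hr at 37C, and CellTiter-Fluor fluorescence was measured.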

[11] = qHTS assay to identify small molecule agonists of the estrogen receptor beta (ER-beta) signaling pathway - cell viability counter screen (AID 1259380); note: nearly all actives have a fitted effect of over 30% in size; note: potency is the fitted concentration of half-maximal effect
Summary of the method: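 In this qHTS counter screen, HEK293T cells carrying an ER-beta/UAS beta-lactamase reporter, grown in 2% charcoal-stripped FBS, received compound for 16 hr; ATP-based CellTiter-Glo luminescence was then read after 30 min at room temperature.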

[12] = qHTS assay to identify small molecule agonists or antagonists of the thyroid stimulating hormone receptor (TSHR) signaling pathway - wild type cell line counter screen (AID 1259384; calls by dose curve)
Summary of the method: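 Wild-type Hek293 cells, 800/well, 18 h at 37C, then compound with Ro20-1724 for 30 min RT. cAMP by HTRF (cAMP-d2/anti-cAMP cryptate), 1 h RT, fluorescence read. 15 concentrations, triplicates.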

[13] = molecular target: Thyrotropin receptor (Homo sapiens) (UniProt P16473); experiment: qHTS assay to identify small molecule antagonists of the thyroid stimulating hormone receptor (TSHR) signaling pathway (AID 1259385; calls by dose curve; note: nearly all actives have a fitted effect of over 20% in size)
Summary of the method: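 TSHR-HEK293 cells (800/well) plated 18 h, then compounds with Ro20-1724 and TSH at 1.5 ng/mL final, 30 min at room temperature. cAMP quantified by HTRF (cAMP-d2/anti-cAMP-cryptate, 1 h); 15 concentrations in triplicate.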

[14] = qHTS assay to identify small molecule antagonists of the sonic hedgehog signaling (Shh) pathway (AID 1259369; calls by dose curve; note: nearly all actives have a fitted effect of over 45% in size)
Summary of the method: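 Gli1 transcriptional reporter (firefly Luc) in NIH/3T3 background, conditioned-medium activated. 24hr exposure, luminescence endpoint.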

[15] = qHTS assay to identify small molecule antagonists of the estrogen receptor beta (ER-beta) signaling pathway - cell viability counter screen (AID 1259382); note: series mostly up to about 92 µM; nearly all actives have a fitted effect of over 55% in size
Summary of the method: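 HEK293T ER-beta-UAS-bla, 2% charcoal-stripped FBS; compounds + 1nM E2 16 hr 37C; CellTiter-Glo luminescence, 30 min RT.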

[16] = molecular target: Androgen receptor (Homo sapiens) (UniProt P10275); experiment: qHTS assay to identify small molecule antagonists of the androgen receptor (AR) signaling pathway using the MDA cell line in the presence of 0.5 nM R1881 (AID 1259243); note: nearly all actives have a fitted effect of over 50% in size
Summary of the method: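 Cells: MDA-kb2 (MMTV-luc). Stimulus: 0.5 nM R1881. Time: 16 hr, 37C, no CO2. Detection: ONE-Glo luminescence after 30 min at RT.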

[17] = molecular target: Estrogen receptor (Homo sapiens) (UniProt P03372); experiment: qHTS assay to identify small molecule antagonists of the estrogen receptor alpha (ER-alpha) signaling pathway using the BG1 cell line in the presence of 0.1 nM 17-beta-estradiol (AID 1259244); note: nearly all actives have a fitted effect of over 50% in size
Summary of the method: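 Seeding of stripped-serum-adapted VM7Luc4E2 cells, 24 h attachment, compound transfer, then 0.1 nM final 17beta-estradiol; after 22 h incubation, ONE-Glo reagent and luminescence reading.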

[18] = molecular target: Androgen receptor (Homo sapiens) (UniProt P10275); experiment: qHTS assay to identify small molecule agonists of the androgen receptor (AR) signaling pathway in the presence of an antagonist (AID 1259381; calls by dose curve; note: nearly all actives have a fitted effect of over 15% in size)
Summary of the method: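 AR antagonist background: nilutamide 3.0uM final. Cell line: MDA-kb2, MMTV-driven luciferase, responsive to both AR and GR. Exposure 16hr, 37C, no CO2; ONE-Glo luminescence.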

[19] = molecular target: Estrogen receptor (Homo sapiens) (UniProt P03372); experiment: qHTS assay to identify small molecule agonists of the estrogen receptor alpha (ER-alpha) signaling pathway in the presence of an antagonist (AID 1259383; calls by dose curve; note: top concentration of the series differs between compounds; nearly all actives have a fitted effect of over 15% in size)
Summary of the method: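 ER-alpha agonism measured under antagonist challenge: 10.0nM ICI-182,780 (final) plus compound, 15 concentrations, 22hr, VM7Luc4E2 ERE-luciferase cells. Read by luminescence.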

[20] = qHTS assay to identify small molecule phospholipidosis (PLD) inducers (AID 1259344; active = well fitted curve in the direction sought with a large enough effect; an effect the other way counts as inactive or inconclusive)
Summary of the method: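 Read-out is LipidTOX Red fluorescence (ex 595/em 615) imaged in HepG2 cells after 24 h compound exposure at 37 C, with Hoechst nuclear counterstain (ex 352/em 461) allowing per-cell normalisation.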

Measured: Potency

Chain of Estrogen receptor (Homo sapiens) (P03372 whole entry, looked up): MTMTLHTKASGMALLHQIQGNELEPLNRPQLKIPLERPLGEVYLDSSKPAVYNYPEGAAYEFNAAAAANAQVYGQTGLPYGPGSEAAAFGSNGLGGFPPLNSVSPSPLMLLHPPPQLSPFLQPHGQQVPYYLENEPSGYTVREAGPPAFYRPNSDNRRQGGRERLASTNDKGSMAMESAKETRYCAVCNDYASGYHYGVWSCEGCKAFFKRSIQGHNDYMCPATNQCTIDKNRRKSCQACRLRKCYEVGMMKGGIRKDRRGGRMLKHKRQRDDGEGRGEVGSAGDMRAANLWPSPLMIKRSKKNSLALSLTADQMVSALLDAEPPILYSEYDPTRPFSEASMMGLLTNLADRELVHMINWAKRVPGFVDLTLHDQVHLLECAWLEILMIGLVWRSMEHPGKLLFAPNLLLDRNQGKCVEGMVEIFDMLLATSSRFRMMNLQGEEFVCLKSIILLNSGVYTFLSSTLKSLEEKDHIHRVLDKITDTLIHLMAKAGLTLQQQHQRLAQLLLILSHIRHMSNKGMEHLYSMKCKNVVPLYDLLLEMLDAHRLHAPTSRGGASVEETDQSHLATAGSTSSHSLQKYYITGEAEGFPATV
Chain of Androgen receptor (Homo sapiens) (P10275 whole entry, looked up): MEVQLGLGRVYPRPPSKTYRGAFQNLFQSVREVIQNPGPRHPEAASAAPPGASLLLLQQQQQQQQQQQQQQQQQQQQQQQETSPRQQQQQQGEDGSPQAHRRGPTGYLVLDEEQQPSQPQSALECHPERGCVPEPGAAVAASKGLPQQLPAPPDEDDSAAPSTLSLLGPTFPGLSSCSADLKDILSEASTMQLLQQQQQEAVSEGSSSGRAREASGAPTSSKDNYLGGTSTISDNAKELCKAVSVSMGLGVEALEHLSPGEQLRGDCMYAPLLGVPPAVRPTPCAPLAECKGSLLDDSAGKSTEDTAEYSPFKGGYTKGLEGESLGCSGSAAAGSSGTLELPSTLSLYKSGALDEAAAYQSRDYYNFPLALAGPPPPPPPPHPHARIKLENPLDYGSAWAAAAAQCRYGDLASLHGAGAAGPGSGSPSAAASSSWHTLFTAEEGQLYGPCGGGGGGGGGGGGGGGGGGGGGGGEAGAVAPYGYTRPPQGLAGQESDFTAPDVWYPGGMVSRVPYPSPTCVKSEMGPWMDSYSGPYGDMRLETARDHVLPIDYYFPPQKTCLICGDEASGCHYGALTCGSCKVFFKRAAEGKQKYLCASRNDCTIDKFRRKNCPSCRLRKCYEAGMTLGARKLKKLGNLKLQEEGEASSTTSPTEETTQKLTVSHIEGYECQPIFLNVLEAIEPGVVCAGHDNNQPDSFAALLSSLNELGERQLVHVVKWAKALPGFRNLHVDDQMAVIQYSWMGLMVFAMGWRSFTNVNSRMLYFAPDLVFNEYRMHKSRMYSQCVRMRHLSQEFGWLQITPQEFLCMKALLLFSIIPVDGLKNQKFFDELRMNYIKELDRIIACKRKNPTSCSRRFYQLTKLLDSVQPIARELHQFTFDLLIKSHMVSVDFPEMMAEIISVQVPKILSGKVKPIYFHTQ
Chain of Estrogen receptor beta (Homo sapiens) (Q92731 whole entry, looked up): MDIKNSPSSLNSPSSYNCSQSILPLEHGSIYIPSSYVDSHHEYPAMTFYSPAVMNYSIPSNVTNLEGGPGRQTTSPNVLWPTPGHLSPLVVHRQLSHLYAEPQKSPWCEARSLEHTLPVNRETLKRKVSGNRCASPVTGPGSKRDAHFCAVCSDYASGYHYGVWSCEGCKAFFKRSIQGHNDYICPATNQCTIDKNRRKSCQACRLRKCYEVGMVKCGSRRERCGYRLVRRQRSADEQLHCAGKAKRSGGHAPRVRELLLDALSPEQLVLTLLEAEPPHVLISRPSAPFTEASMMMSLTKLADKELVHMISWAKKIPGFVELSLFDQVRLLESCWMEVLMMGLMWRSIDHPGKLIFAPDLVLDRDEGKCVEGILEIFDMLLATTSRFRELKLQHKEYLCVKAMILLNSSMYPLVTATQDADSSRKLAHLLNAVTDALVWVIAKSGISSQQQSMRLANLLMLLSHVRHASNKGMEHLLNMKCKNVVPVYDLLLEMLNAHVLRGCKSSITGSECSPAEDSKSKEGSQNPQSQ
Chain of Thyrotropin receptor (Homo sapiens) (P16473 whole entry, looked up): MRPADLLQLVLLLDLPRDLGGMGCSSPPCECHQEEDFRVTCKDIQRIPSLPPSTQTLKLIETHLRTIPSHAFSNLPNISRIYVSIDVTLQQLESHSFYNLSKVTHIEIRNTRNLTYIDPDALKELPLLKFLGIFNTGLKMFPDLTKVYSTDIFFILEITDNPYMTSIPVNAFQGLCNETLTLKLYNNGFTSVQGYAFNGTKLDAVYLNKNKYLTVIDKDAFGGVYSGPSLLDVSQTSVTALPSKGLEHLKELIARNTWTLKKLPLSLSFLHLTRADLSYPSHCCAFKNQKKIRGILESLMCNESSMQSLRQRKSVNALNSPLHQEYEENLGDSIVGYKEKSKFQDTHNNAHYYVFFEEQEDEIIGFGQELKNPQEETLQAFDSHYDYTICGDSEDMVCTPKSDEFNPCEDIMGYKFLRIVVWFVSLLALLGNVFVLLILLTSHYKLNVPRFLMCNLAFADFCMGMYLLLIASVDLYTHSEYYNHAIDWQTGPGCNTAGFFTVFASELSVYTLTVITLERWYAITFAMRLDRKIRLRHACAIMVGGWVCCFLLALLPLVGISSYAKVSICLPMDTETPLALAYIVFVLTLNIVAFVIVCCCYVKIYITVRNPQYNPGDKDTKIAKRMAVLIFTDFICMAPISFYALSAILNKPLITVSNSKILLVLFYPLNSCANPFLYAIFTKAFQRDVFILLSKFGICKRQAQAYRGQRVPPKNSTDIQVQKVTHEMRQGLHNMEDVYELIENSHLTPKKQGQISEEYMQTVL

[As]#[In]
not listed: [14] | [15] | [16] | [17] | [18] | [19] | [20]
inactive: all other assays above

O=C(CCN1CC1)OCC(CO)(COC(=O)CCN1CC1)COC(=O)CCN1CC1
not listed: [7] | [8] | [9] | [16] | [17] | [18] | [19] | [20]
inactive: all other assays above

CCCSP(=O)(OCC)Oc1ccc(Br)cc1Cl (stereo unspecified)
not listed: [9] | [14] | [16] | [17] | [18] | [19] | [20]
inactive: all other assays above

CNC(=O)Oc1ccccc1C1OCCO1
not listed: [1] | [7] | [12] | [13] | [14] | [20]
inactive: all other assays above

O=C(N[C@H]1CN2CCC1CC2)c1cc2ccoc2cn1
not listed: [1] | [11] | [19] | [20]
inactive: all other assays above

ClCCOCOCCCl
not listed: [5] | [15] | [16] | [17] | [18] | [19] | [20]
inactive: all other assays above

CCS(=O)(=O)CCSP(=O)(OC)OC
inactive: [1] | [2] | [3] | [4] | [6] | [7] | [10] | [11] | [15] | [12] | [13]

CNC(=O)O/N=C(\C)SC
inactive: [1] | [2] | [3] | [4] | [5] | [6] | [9] | [10] | [12] | [13]

O=C(Nc1ccccc1)N(Cc1ccc(Cl)cc1)C1CCCC1
inactive: [1] | [2] | [3] | [4] | [7] | [8] | [15] | [12] | [13]
active: [9] 24.3 µM | [10] 68.6 µM

CC(N)=S
not listed: [8] | [14] | [16] | [17] | [18] | [19] | [20]
inactive: all other assays above

CCOC(=O)NC(=S)Nc1ccccc1NC(=S)NC(=O)OCC
inactive: [1] | [2] | [4] | [5] | [6] | [7] | [8] | [9] | [10] | [11] | [15]

COc1cc(OC)nc(Sc2cccc(Cl)c2C(=O)O)n1
inactive: [1] | [2] | [3] | [4] | [6] | [7] | [14] | [10] | [11] | [12] | [13]

CN/C(=N\[N+](=O)[O-])NCC1CCOC1 (stereo unspecified)
not listed: [7] | [16] | [17] | [18] | [19] | [20]
inactive: all other assays above

CC1CCCCC1NC(=O)Nc1ccccc1 (stereo unspecified)
not listed: [1] | [3] | [14] | [16] | [17] | [18] | [19] | [20]
inactive: all other assays above

CN1CCC(N(Cc2ccccc2)c2ccccc2)CC1
active: [11] 13.3 µM
not listed: [1] | [8] | [9] | [14] | [15] | [16] | [18] | [20]
inactive: all other assays above

CCCSP(=S)(OCC)Oc1ccc(Cl)cc1Cl (stereo unspecified)
not listed: [1] | [8] | [9] | [13] | [16] | [18] | [20]
inactive: all other assays above

O=C(Oc1ccc(Br)cc1)N1CCN2CCC1CC2
not listed: [1] | [8] | [9] | [14] | [16] | [18] | [19] | [20]
inactive: all other assays above

CCN(Cc1ccc(Cl)nc1)/C(=C/[N+](=O)[O-])NC
not listed: [1] | [5] | [15] | [16] | [18]
inactive: all other assays above
